Screening results (PubChem BioAssay)
NS1 function inh: blocks influenza NS1 protein function. AID 2326. Potency, µM (titrated, usually from 46.1 µM), for the others: top-dose activity, positive = more growth. 270,000 tested, 0.4% active; also: potency is read from the fitted curve at half-maximal effect; actives are rising curves; nearly all actives have a fitted effect of over 50% in size
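Growth recovery, yeast-based: influenza A NS1 expressed in S. cerevisiae causes slow growth, and suppressors are detected by OD600. The parent strain without NS1 is used as positive control.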
Cycloheximide cs: counter-screen for Shiga toxin inhibitors: cycloheximide protein synthesis inhibition. max response, %. AID 2314. 300,000 tested, 12% active. cell reporter, cycloheximide protein synthesis inhibition counterscreen; in the data active = max response mostly above about 13%, no sharp cut-off; inactive = mostly below about 14%; also: read at 38.3 µM for the half of the compounds with a filed dose; 0% is about no effect
LmPK inhibitor: inhibitors of Leishmania mexicana pyruvate kinase; Q27686; purified LmPK, Kinase-Glo ATP luminescence, 1 h; Potency, µM (top dose mostly 57.5 µM), for inactives: at the highest dose activity change, negative = inhibition, usual class: inhibitors; 290,000 tested, 0.37% active; active = well fitted curve in the direction sought with a large enough effect; inconclusive = small, poorly fitted or top-dose-only effect, or another doubt; inactive = no such curve, though single readings can be large; an effect the other way counts as inactive or inconclusive; also: potency is read from the fitted curve at half-maximal effect; % is scaled to controls: 0 for no effect and ±100 for the full control effect
Target sequence (Q27686 whole entry, looked up): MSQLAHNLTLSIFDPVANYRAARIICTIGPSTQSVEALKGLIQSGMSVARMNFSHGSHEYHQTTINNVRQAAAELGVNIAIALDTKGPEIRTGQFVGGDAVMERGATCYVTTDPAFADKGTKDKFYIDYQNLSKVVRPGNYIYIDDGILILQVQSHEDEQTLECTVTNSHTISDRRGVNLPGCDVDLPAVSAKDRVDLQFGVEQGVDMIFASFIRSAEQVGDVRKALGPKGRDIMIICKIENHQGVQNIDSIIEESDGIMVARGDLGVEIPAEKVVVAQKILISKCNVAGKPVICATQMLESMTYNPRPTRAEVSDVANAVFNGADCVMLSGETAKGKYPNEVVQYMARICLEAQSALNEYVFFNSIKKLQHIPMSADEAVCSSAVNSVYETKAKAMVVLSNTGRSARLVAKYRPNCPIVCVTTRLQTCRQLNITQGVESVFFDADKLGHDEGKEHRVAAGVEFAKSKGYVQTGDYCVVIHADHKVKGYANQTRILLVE
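In 50 mM imidazole pH 7.2 with 7 mM MgCl2, LmPK (0.1 nM) turned over PEP (0.5 mM) and ADP (0.1 mM) for 1 h at room temperature. Luciferase read-out of ATP.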
Shiga toxin inh: Shiga toxin inhibition; 290,000 tested, 9.2% active; inhibition, % at 38.7 µM; AID 2315; Vero cells, Shiga toxin protein synthesis inhibition reporter; in the data active = inhibition mostly above about 28%, no sharp cut-off; inactive = mostly below about 43%; also: 0% is about no effect
SARS PLpro yeast: SARS-CoV PLP inhibition in yeast | Potency, µM (highest dose often 32.9 µM), inactives show at the highest dose activity, positive = growth rescue, usual class: activators | S. cerevisiae expressing SARS-CoV PLpro, growth rescue | AID 485353 | 330,000 tested, 0.19% active; also: potency is read from the fitted curve at half-maximal effect; 0% is about no effect; nearly all actives have a fitted effect of over 55% in size
Tb PYK inh: blocks Trypanosoma brucei pyruvate kinase; Q57TT1; TbPYK enzyme, Kinase-Glo Plus ATP luminescence, 45 min; Potency, µM (top dose mostly 76.8 µM), inactives show at the highest dose activity, negative = inhibition, hits mostly inhibitors; 410,000 tested, 0.12% active; AID 624173; active = well fitted curve in the direction sought with a large enough effect; inconclusive = small, poorly fitted or top-dose-only effect, or another doubt; inactive = no such curve, though single readings can be large; an effect the other way counts as inactive or inconclusive; also: potency is read from the fitted curve at half-maximal effect; % is scaled to controls: 0 for no effect and ±100 for the full control effect; nearly all actives have a fitted effect of over 50% in size
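TbPYK + substrate in 50 mM TEA pH 7.2, 100 mM KCl, 10 mM MgCl2, 0.05% BSA, 0.01% Tween-20; cpd pinned; ADP 130 uM final; 45 min RT; Kinase-Glo Plus 10 min; luminescence endpoint.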
NS1 inh valid: validation of influenza NS1 protein function inhibitors | shares compounds with NS1 function inh | influenza NS1 function cell assay, 15-point titration | activity change, negative = inhibition, % at 32.9 µM | 1,400 tested, under 10 active; also: 0% is about no effect
The depositor's hits bear a star. Shown is part of a subset that was picked to be rich in hits. Unless noted, calls follow the shape of the full dose curve.

For N=Nc1c(O)n(CC(=O)Nc2ccccc2)c2ccccc12 the results were NS1 function inh 2.5µM*, Cycloheximide cs 5, LmPK inhibitor -3%, Shiga toxin inh -7, SARS PLpro yeast 8%, Tb PYK inh 0% and NS1 inh valid 24.
CCOc1ccccc1NC(=O)CN1CCc2ccccc2C1 was read as NS1 function inh -39%, Cycloheximide cs -1, LmPK inhibitor 5%, Shiga toxin inh 17, SARS PLpro yeast 0% and Tb PYK inh -1%.
For Cc1cc2cc(CNC(=O)c3ccc(S(=O)(=O)N(C)C)cc3)ccc2n1C the results were NS1 function inh 11µM*, Cycloheximide cs -2, LmPK inhibitor -1%, Shiga toxin inh -11, SARS PLpro yeast 3%, Tb PYK inh 4% and NS1 inh valid 25.
CC(C)(C)N(Cc1ccccc1)C(=O)CCc1ccccc1 was read as NS1 function inh inconclusive, Cycloheximide cs -3, LmPK inhibitor 1%, Shiga toxin inh 24, SARS PLpro yeast -1%, Tb PYK inh 1% and NS1 inh valid -33.
For O=C(CSc1nc2ccccc2c2nc3ccccc3n12)NCc1ccco1 the results were NS1 function inh 2.8µM*, Cycloheximide cs 28*, LmPK inhibitor 5%, Shiga toxin inh 50*, SARS PLpro yeast 5%, Tb PYK inh 6% and NS1 inh valid 33.
For O=C(Nc1nc(-c2ccco2)c(-c2ccco2)s1)c1cnccn1 the results were SARS PLpro yeast 3% and Tb PYK inh 6%.
For O=C(CCC(=O)N(CC(=O)NC1CCCCC1)Cc1cccs1)Nc1nccs1 the results were NS1 function inh 6.3µM*, Cycloheximide cs -3, LmPK inhibitor 2%, Shiga toxin inh -9, SARS PLpro yeast 1%, Tb PYK inh -8% and NS1 inh valid 8.
Screening NC(=O)[C@@H]1CC2(CC(c3cccc(NC(=O)CC(c4ccccc4)c4ccccc4)c3)=NO2)CN1C(=O)c1ccc(Cl)cc1 (stereo partly specified) returned NS1 function inh 4µM*, Cycloheximide cs -3, LmPK inhibitor 6%, Shiga toxin inh -5, SARS PLpro yeast 1%, Tb PYK inh 4% and NS1 inh valid 0.
CCC(=O)Nc1ccc(Cl)c(NC(=S)NC(=O)c2cc3ccccc3o2)c1 was read as NS1 function inh inconclusive, Cycloheximide cs 52*, LmPK inhibitor -1%, Shiga toxin inh 72*, SARS PLpro yeast 1%, Tb PYK inh 1% and NS1 inh valid 5.
Screening CCc1c(C(=O)NCCc2cccc(C)c2)[nH]c(C)c1C(C)=O returned NS1 function inh -4%, Cycloheximide cs 5, LmPK inhibitor -2%, Shiga toxin inh 39, SARS PLpro yeast 6% and Tb PYK inh 2%.
COc1ccc(-c2cc(C(=O)Nc3cc(C)n(Cc4ccc(Cl)cc4)n3)no2)cc1OC was read as NS1 function inh 5µM*, Cycloheximide cs -2, LmPK inhibitor -1%, Shiga toxin inh 10, SARS PLpro yeast 4%, Tb PYK inh 4% and NS1 inh valid -1.
`CN1C=CC(=C2C=CN(C)C=C2)C=C1` gave Cycloheximide cs 1 and Shiga toxin inh 3.
`CS(=O)(=O)N1CCC2(CCN(C(c3ccccc3)c3ccccc3)CC2)CC1` gave Tb PYK inh -4%.
For CCOC(=O)c1cnc2c(ccc3ccccc32)c1Nc1ccc(OCC)cc1 the results were Tb PYK inh -8%.
